Assay results from PubChem BioAssay AID1159580 (chemical genetic matrix, 2015).
Values joined by “and” are separate entries in the source; they are usually repeats but may differ in a detail not shown here. Equal entries are not always repeated. Out of some 5,500 compounds screened, about 2,000 (36%) were called active. Inconclusive results (about 18%) are left out. Cut-off read from the data, not from the text of the source: active = normalized growth mostly below about 0.91 (no sharp cut-off); inconclusive = no clear call, values can overlap the other calls; inactive = mostly above about 0.92. The list shows a part of the results.

Test: chemical genetic growth profiling, strain panel (AID 1159580);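 note: tested at 20 µM; growth read once vehicle control cultures reached saturation at 30 °C; 1 = growth at the plate median or of vehicle wells; lower values mean less growth of the strain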
Settings: growth OD

Measured: normalized growth

Cc1cc(C(C)(C)C)c(O)c(C)c1CC1=NCCN1
inactive: S. cerevisiae deletion strains, locus YJR066W, strain TOR1, active compounds read low 0.928 | S. cerevisiae deletion strains, locus YJR075W, strain HOC1, active compounds read low 0.995 | S. cerevisiae deletion strains, locus YKL009W, strain mrt4, active compounds read low 1.01 | S. cerevisiae deletion strains, locus YKL068W, active compounds read low 1 | S. cerevisiae deletion strains, locus YKL085W, strain MDH1 (second series), active compounds read low 1 | S. cerevisiae deletion strains, locus YKL085W, strain MDH1, active compounds read low 1 | S. cerevisiae deletion strains, locus YKL160W, strain elf1, active compounds read low 1.02 | S. cerevisiae deletion strains, locus YKL190W, strain CNB1, active compounds read low 0.991 | S. cerevisiae deletion strains, locus YKR001C, strain vps1, active compounds read low 1.02 | S. cerevisiae deletion strains, locus YKR026C, strain gcn3, active compounds read low 1.01 | S. cerevisiae deletion strains, locus YKR091W, strain srl3, active compounds read low 0.996 | S. cerevisiae deletion strains, locus YLL001W, strain dnm1, active compounds read low 1.01 | S. cerevisiae deletion strains, locus YLL026W, active compounds read low 1.02 | S. cerevisiae deletion strains, locus YLL041C, strain sdh2, active compounds read low 1.01 | S. cerevisiae deletion strains, locus YLR027C, strain aat2, active compounds read low 1 | S. cerevisiae deletion strains, locus YLR039C, strain RIC1, active compounds read low 1.01 | S. cerevisiae deletion strains, locus YLR058C, strain SHM2, active compounds read low 0.991 | S. cerevisiae deletion strains, locus YLR102C, strain apc9, active compounds read low 1 | S. cerevisiae deletion strains, locus YLR113W, strain HOG1, active compounds read low 0.997 | S. cerevisiae deletion strains, locus YLR221C, strain rsa3, active compounds read low 1.01 | S. cerevisiae deletion strains, locus YLR258W, strain gsy2, active compounds read low 1 | S. cerevisiae deletion strains, locus YLR262C, strain YPT6 (second series), active compounds read low 1.02 | S. cerevisiae deletion strains, locus YLR262C, strain YPT6, active compounds read low 0.974 | S. cerevisiae deletion strains, locus YLR268W, strain sec22, active compounds read low 1.01 | S. cerevisiae deletion strains, locus YLR320W, strain mms22, active compounds read low 1.02 | S. cerevisiae deletion strains, locus YLR330W, strain CHS5, active compounds read low 0.999 | S. cerevisiae deletion strains, locus YLR342W, strain FKS1 (second series), active compounds read low 0.984 | S. cerevisiae deletion strains, locus YLR342W, strain FKS1, active compounds read low 1 | S. cerevisiae deletion strains, locus YLR357W, strain rsc2, active compounds read low 1.02 | S. cerevisiae deletion strains, locus YLR370C, strain arc18, active compounds read low 1.01 | S. cerevisiae deletion strains, locus YLR371W, strain rom2, active compounds read low 1.01 | S. cerevisiae deletion strains, locus YLR384C, strain iki3, active compounds read low 1.02 | S. cerevisiae deletion strains, locus YLR418C, strain cdc73, active compounds read low 1.02 | S. cerevisiae deletion strains, locus YML016C, strain PPZ1, active compounds read low 0.998 | S. cerevisiae deletion strains, locus YML032C, strain rad52, active compounds read low 0.999 | S. cerevisiae deletion strains, locus YML120C, strain ndi1, active compounds read low 1.01 | S. cerevisiae deletion strains, locus YML124C, strain tub3, active compounds read low 1.02 | S. cerevisiae deletion strains, locus YMR058W, strain fet3, active compounds read low 1.01 | S. cerevisiae deletion strains, locus YMR078C, strain ctf18, active compounds read low 1.02 | S. cerevisiae deletion strains, locus YMR125W, strain sto1, active compounds read low 1 | S. cerevisiae deletion strains, locus YMR129W, active compounds read low 1 | S. cerevisiae deletion strains, locus YMR205C, strain PFK2, active compounds read low 1.04 | S. cerevisiae deletion strains, locus YMR223W, strain ubp8, active compounds read low 1 | S. cerevisiae deletion strains, locus YMR231W, strain pep5, active compounds read low 1.01 | S. cerevisiae deletion strains, locus YMR263W, strain SAP30, active compounds read low 1 | S. cerevisiae deletion strains, locus YMR307W, strain GAS1, active compounds read low 0.985 and 0.998 | S. cerevisiae deletion strains, locus YNL067W, strain RPL9B, active compounds read low 0.988 | S. cerevisiae deletion strains, locus YNL071W, strain lat1, active compounds read low 1 | S. cerevisiae deletion strains, locus YNL128W, strain TEP1, active compounds read low 0.998 and 1.04 | S. cerevisiae deletion strains, locus YNL153C, strain GIM3, active compounds read low 0.996 and 1.01 | S. cerevisiae deletion strains, locus YNL175C, strain NOP13, active compounds read low 1 | S. cerevisiae deletion strains, locus YNL183C, strain NPR1, active compounds read low 0.936 | S. cerevisiae deletion strains, locus YNL197C, strain WHI3, active compounds read low 1.01 | S. cerevisiae deletion strains, locus YNL209W, strain ssb2, active compounds read low 1 | S. cerevisiae deletion strains, locus YNL224C, strain SQS1, active compounds read low 1.02 | S. cerevisiae deletion strains, locus YNL233W, strain BNI4, active compounds read low 1 | S. cerevisiae deletion strains, locus YNL248C, strain rpa49, active compounds read low 0.997 | S. cerevisiae deletion strains, locus YNL250W, strain rad50, active compounds read low 1.01 | S. cerevisiae deletion strains, locus YNL271C, strain bni1, active compounds read low 1.02 | S. cerevisiae deletion strains, locus YNL298W, strain CLA4, active compounds read low 0.982 | S. cerevisiae deletion strains, locus YNL307C, strain MCK1, active compounds read low 1.01 | S. cerevisiae deletion strains, locus YNL322C, strain KRE1 (second series), active compounds read low 1.03 | S. cerevisiae deletion strains, locus YNL322C, strain KRE1, active compounds read low 0.998 | S. cerevisiae deletion strains, locus YNR049C, strain mso1, active compounds read low 1.01 | S. cerevisiae deletion strains, locus YNR052C, strain pop2, active compounds read low 1.02 | S. cerevisiae deletion strains, locus YOL006C, strain TOP1, active compounds read low 1.01 | S. cerevisiae deletion strains, locus YOL012C, strain htz1 1.23 | S. cerevisiae deletion strains, locus YOL147C, strain pex11, active compounds read low 1.01 | S. cerevisiae deletion strains, locus YOR001W, strain rrp6, active compounds read low 0.97 | S. cerevisiae deletion strains, locus YOR061W, strain CKA2, active compounds read low 1 | S. cerevisiae deletion strains, locus YOR069W, strain VPS5, active compounds read low 0.997 | S. cerevisiae deletion strains, locus YOR070C, strain gyp1, active compounds read low 1.01 | S. cerevisiae deletion strains, locus YOR080W, strain dia2, active compounds read low 1 | S. cerevisiae deletion strains, locus YOR083W, strain WHI5 (second series), active compounds read low 1.02 | S. cerevisiae deletion strains, locus YOR083W, strain WHI5, active compounds read low 1.03 | S. cerevisiae deletion strains, locus YOR106W, strain vam3, active compounds read low 1.02 | S. cerevisiae deletion strains, locus YOR136W, strain idh2, active compounds read low 1 | S. cerevisiae deletion strains, locus YOR144C, strain elg1, active compounds read low 1 | S. cerevisiae deletion strains, locus YOR184W, strain ser1, active compounds read low 1.01 | S. cerevisiae deletion strains, locus YOR231W, strain MKK1, active compounds read low 1.01 | S. cerevisiae deletion strains, locus YOR265W, strain rbl2, active compounds read low 1 | S. cerevisiae deletion strains, locus YOR270C, strain vph1, active compounds read low 1.01 | S. cerevisiae deletion strains, locus YOR290C, strain snf2, active compounds read low 1.03 | S. cerevisiae deletion strains, locus YOR316C, strain cot1, active compounds read low 1 | S. cerevisiae deletion strains, locus YPL051W, strain arl3, active compounds read low 1.02 | S. cerevisiae deletion strains, locus YPL055C, strain LGE1, active compounds read low 0.983 | S. cerevisiae deletion strains, locus YPL078C, strain atp4, active compounds read low 1.01 | S. cerevisiae deletion strains, locus YPL106C, strain sse1, active compounds read low 1.04 | S. cerevisiae deletion strains, locus YPL240C, strain hsp82, active compounds read low 0.994 | S. cerevisiae deletion strains, locus YPL256C, strain CLN2, active compounds read low 0.961 | S. cerevisiae deletion strains, locus YPR119W, strain clb2, active compounds read low 1 | S. cerevisiae deletion strains, locus YPR141C, strain kar3, active compounds read low 1.01 | S. cerevisiae deletion strains, locus YPR163C, strain tif3, active compounds read low 1.02 | S. cerevisiae deletion strains, locus YPR167C, strain met16, active compounds read low 1.01 | S. cerevisiae deletion strains, strain wtn01, active compounds read low 1.01 | S. cerevisiae strains, strain wild type, active compounds read low 0.984
